PubChem BioAssay (NCI)
About 83,000 compounds went through this panel and 20% of them were active in at least one assay; those are over-represented in the sample as a whole.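 Negative percent growth values reflect cell death: -40 means 40% of the cells present at the start died, and -100 means all died.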 Calls of active or inactive are those of the source. How the source made its calls: active means growth percent below 10; inactive means the rest.

Columns and labels:
Assay in all cases: NCI-60 one-dose screen, 48 h (100 = growth as untreated, 0 = no growth, -100 = all killed)
Conditions in all cases: 10 µM unless noted
[1] = tested on: NCI-H23 lung
[2] = tested on: NCI-H226 lung
[3] = tested on: NCI-H322M lung
[4] = tested on: HOP-62 NSCLC
[5] = tested on: NCI-H460 lung
[6] = tested on: HOP-92 NSCLC
[7] = tested on: NCI-H522 lung
[8] = tested on: A549/ATCC NSCLC
[9] = tested on: 786-0 renal
[10] = tested on: COLO 205 colon

Measured: growth

CC/C=C1/C(=O)C=C[C@@H]1C/C=C\CCCC(=O)OC
inactive: [1] 74.8% | [2] 88.1% | [3] 108% | [4] 90.5% | [5] 97.9% | [6] 91.3% | [8] 90.2% | [9] 82.5% | [10] 97.3%
active: [7] -38.3%

CCCCCCCCNc1cc2c3c(c1)CCCN3CCC2
active: [1] -9.97% | [6] -5.51% | [7] -28.4% | [10] 3.21%
inactive: [2] 39.1% | [3] 111% | [4] 27% | [5] 16.9% | [8] 76.4% | [9] 42.7%

CCCCSCC(=O)c1ccccc1
inactive: [1] 86.2% | [2] 99.6% | [3] 89.7% | [4] 80.9% | [5] 109% | [6] 94.5% | [7] 58.2% | [8] 78.1% | [9] 99.8% | [10] 100%

COc1ccc2[nH]cc(-c3nc(-c4cn(C)c5ccncc45)cs3)c2c1
active: [5] -51% | [8] 6.03%
inactive: [1] 93.9% | [2] 106% | [3] 90.9% | [4] 95.4% | [6] 98.2% | [7] 65.4% | [9] 79% | [10] 96.2%

N#Cc1c(-c2ccccc2)c(C#N)c2c(C#N)c(N)nn2c1N
inactive: [1] 72.2% | [2] 74% | [3] 83.5% | [4] 40.2% | [5] 19.7% | [6] 27.1% | [7] 13.1% | [8] 38.7% | [9] 53.4% | [10] 29.4%

Nc1c(C(=O)Nc2cccc3ncccc23)sc2nc3c(cc12)C(=O)CCC3
inactive: [1] 53.8% | [2] 62.2% | [3] 62.2% | [4] 39% | [5] 19.9% | [6] 41.8% | [7] 11.1% | [8] 49.6% | [9] 56.5% | [10] 45.9%

CCCCCCNc1nc(NCCCCCC)c2[nH]c(NCCCCCC)nc2n1
inactive: [1] 48.2% | [2] 92.1% | [4] 75.7% | [5] 48.1% | [9] 68.2%
active: [3] 1.94% | [6] -12.9% | [7] -42% | [8] 7.63% | [10] -2.12%

COc1ccc(/C(C)=C(\c2ccc(OCCN3CCCCCC3)cc2)c2ccc(OC(=O)c3ccccc3)cc2)cc1
inactive: [1] 52.2% | [2] 75.3% | [3] 80.5% | [4] 75.7% | [5] 10.2% | [6] 54.4% | [7] 68.3% | [8] 41.1% | [9] 27.5% | [10] 12.4%

Oc1c(Cl)cc(Cl)c2ccc(Cn3cc(-c4cccc(C(F)(F)F)c4)nn3)nc12
inactive: [1] 90% | [2] 90.1% | [3] 102% | [4] 97.5% | [5] 101% | [6] 55.8% | [8] 97.9% | [9] 95.6% | [10] 92.9%
active: [7] -3.26%

CCOC(=O)c1cn2ncnc(Oc3ccc(NC(=O)NC4CC4)c(F)c3)c2c1C
inactive: [1] 90.4% | [2] 78.6% | [3] 105% | [4] 95.2% | [5] 99.1% | [6] 132% | [7] 90.2% | [8] 102% | [9] 106% | [10] 113%

CCN(CC)CCN(CCN(CC)CC)c1ccccc1
inactive: [1] 93% | [2] 94.6% | [3] 103% | [4] 98.5% | [5] 107% | [6] 67.3% | [7] 79% | [8] 93.1% | [9] 67.4% | [10] 97.8%

Cn1ccnc1C(=O)/C=C/c1ccc(C(=O)Nc2ccc(F)cc2)cc1
inactive: [1] 15.9% | [2] 13.8% | [3] 11% | [6] 11.1% | [8] 10.8% | [10] 25.8%
active: [4] 5.2% | [5] -44.5% | [7] 7.55% | [9] -35.2%

CCCCn1sc(=O)n(Cc2ccc(CNC(=O)OCc3ccc4c(Br)cc(Br)c(O)c4n3)cc2)c1=O
active: [5] 4.44% | [7] -7.12%
inactive: [1] 36.1% | [2] 31.6% | [3] 46% | [4] 27.1% | [6] 37.8% | [8] 18.9% | [9] 92.2% | [10] 114%

O=C(CSc1nc2ccc([N+](=O)[O-])cc2[nH]1)Nc1ccc(Br)cc1
inactive: [1] 44.1% | [2] 47.9% | [3] 86.7% | [4] 50.9% | [5] 47.7% | [7] 20.9% | [8] 44.5% | [9] 48.3% | [10] 41.2%
active: [6] -8.92%

COc1ccc(C2=NN(C(C)=O)C(c3ccc(Oc4ccnc5cc(Cl)ccc45)c(OC)c3)C2)cc1 (stereo not given)
active: [2] -0.374% | [6] -1.54%
inactive: [1] 65.9% | [3] 26.7% | [4] 27.6% | [5] 30.7% | [7] 46.8% | [8] 44.6% | [9] 23.9% | [10] 47.7%

COc1cc(C#Cc2ccc(=O)oc2C#Cc2ccccc2)cc(OC)c1OC
inactive: [1] 64.8% | [2] 76.6% | [3] 103% | [4] 102% | [5] 84.7% | [6] 112% | [7] 18.2% | [8] 95.7% | [9] 83% | [10] 23.6%

CCOC(=O)c1ccc2c(c1)c1c(C)c3ccncc3c(C)c1n2C
active: [1] -26.4% | [2] -37.1% | [4] -16.1% | [5] -5.22% | [6] 1.34% | [7] -52.6% | [8] 8.4% | [10] -44.7%
inactive: [3] 18.1% | [9] 16.7%

CCN(CC)CCOc1nc2c3ccc(Cl)cc3nn2c2ccccc12
inactive: [1] 34.5% | [2] 47.1% | [3] 29.2% | [4] 42.3% | [5] 11.4% | [7] 27.9% | [8] 16.3% | [9] 23.6%
active: [6] -3.36% | [10] 4.4%

COc1cc(C2=NN(C(C)=O)C(c3ccc(N(C)C)cc3)C2)cc(OC)c1OC (stereo not given)
inactive: [1] 88.8% | [2] 97.8% | [3] 82.7% | [4] 83.9% | [5] 107% | [6] 79.7% | [7] 72.4% | [8] 90.6% | [9] 79.7% | [10] 108%

O=C(Cn1cc(CN2C(=O)c3ccccc3S2(=O)=O)nn1)Nc1cccc(Cl)c1
inactive: [1] 97.1% | [2] 117% | [3] 99% | [4] 125% | [5] 111% | [6] 105% | [7] 93.9% | [8] 111% | [9] 115% | [10] 114%

O=C1/C(=C/c2ccc(C(F)(F)F)cc2)COc2ccc(O)cc21
inactive: [1] 98% | [2] 107% | [3] 95.2% | [4] 96.2% | [5] 98.4% | [6] 82.4% | [8] 87.1% | [9] 80% | [10] 90.7%
active: [7] -13.6%

CC(C)CSc1oc(-c2ccccc2)nc1S(=O)(=O)c1ccccc1
inactive: [1] 83.4% | [2] 75.7% | [3] 99% | [4] 94.4% | [5] 97.2% | [6] 45.8% | [7] 70.8% | [8] 79.8% | [9] 87% | [10] 109%

CC1(C)OC(=O)C(=Cc2cccc(Br)c2)C(=O)O1
inactive: [1] 103% | [2] 96.2% | [3] 113% | [4] 88.1% | [5] 105% | [6] 85.8% | [7] 77.5% | [8] 87.9% | [9] 109% | [10] 104%

COc1ccc(C(c2cc(OC)c(OC)c(OC)c2)N2CCCC2)cc1 (stereo not given)
inactive: [1] 85.3% | [2] 87.6% | [3] 87.5% | [4] 79.5% | [5] 84.3% | [6] 85.5% | [7] 58.5% | [8] 77.7% | [9] 93.4% | [10] 71.2%

N=c1c2c(=N)n3c(nc2nc2n1-c1ccccc1Sc1ccccc1-2)sc1cc(Cl)ccc13
active: [1] 7.38% | [6] -14.1% | [7] 4.09%
inactive: [2] 32.9% | [3] 47.1% | [4] 76.8% | [5] 13.8% | [8] 14% | [9] 30% | [10] 44.8%

C#CCOc1ccc2ncnc(Nc3cccc(NC(=O)CCl)c3)c2c1
inactive: [1] 73.5% | [2] 88.3% | [3] 92.1% | [4] 93.2% | [5] 49.2% | [6] 85% | [7] 38.9% | [8] 67% | [9] 72.6% | [10] 96.7%

CC(=O)c1cc(-c2ccccc2N)n(-c2ccc3c(c2)OCO3)c1C
inactive: [1] 43.4% | [3] 31.6% | [4] 30.6% | [6] 38.8% | [7] 18.4% | [8] 19.5% | [9] 23.9%
active: [2] -0.426% | [5] 2.71% | [10] -18.6%
